# Screening data from PubChem.
# In the library only some 3.6% were active in any assay of this set; here they are far more common.
# mHTT CaM bind – mHTT-calmodulin interaction abrogation; P42858; AlphaScreen His-mHTT/GST-CaM binding, luminescence; inhibition, % at 15 µM; actives 3.6% (n = 190,000); AID 1671202;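 further: 0% = both proteins with DMSO and 100% = one protein alone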
# Pf apPOL inh – Pf-apPOL DNA polymerase inhibition | Recombinant Pf-apPOL, molecular beacon fluorescence, 1.5 h | inhibition, % at 10 µM | actives 0.25% (n = 210,000)
# * marks the source's active call; other numbers are inactive results; x = not tested or not shown. No stated cut-off is given here; in the data, active means inhibition above about 50%; inactive means the rest.
SMILES,mHTT CaM bind,Pf apPOL inh
Cc1ccc2c(c1)/C(=C/c1ccc(Cl)cc1)C(=O)N2,36.0,-1.6
CC(=O)N1CCC2(CC1)N=C(c1cc(Cl)ccc1O)CC(c1ccc(C)cc1)N2 (centres undefined),24.1,6.0
Fc1ccc(CN2CCc3nc(N4CCN(c5ncccn5)CC4)ncc3C2)cc1,99.9*,-2.1
COc1cccc2sc(N(C)CC(=O)NCc3c(F)cccc3F)nc12,-7.5,0.0
CCc1c(C2CCN(C(=O)c3cccs3)CC2)noc1N,-1.1,-0.7
COc1cccc(CN2CCc3nc(Nc4ccc(F)cc4)ncc3C2)c1OC,100.0*,-2.8
COCCN1C(=O)CCc2cc(NC(=O)c3ccccc3C(F)(F)F)ccc21,0.0,5.2
CC1=C(C(=O)Nc2cccc(C)c2C)C2(CCC(C)CC2)OC1=O (centres undefined),-2.4,-1.2
OC[C@@H]1[C@@H](c2ccc(F)cc2)C(c2ccccc2)=NN1c1ccccc1,88.7*,-4.4
COc1cc2c(cc1OC)C(COc1ccccc1OC)N(C(=O)c1ccccc1OC)CC2 (centres undefined),37.0,-6.3
Cc1ccccc1CNC(=O)c1csc(-c2cn(C)c3ncccc23)n1,71.8*,-1.3
Cc1ccccc1CC(=O)N1CCC(c2nc(CNC(=O)C(C)C)cs2)CC1,6.7,1.5
Cc1ccc(NC(=O)c2cccn2Cc2noc(C)n2)cc1,-3.7,-5.6
COc1ccc(Oc2cncnc2-c2ccc(OCc3ccccc3)cc2O)cc1,-0.5,3.5
COCCN1C(=O)Cc2ccccc2C1C(=O)N1CCN(c2cccc(Cl)c2)CC1 (centres undefined),67.1*,-4.3
O=C(Cc1cccc(F)c1)N1CCCC1c1nc(-c2cccc(Cl)c2)no1 (centres undefined),0.6,0.8
CCc1ccc(S(=O)(=O)N=C2C=CC(=O)C(Br)=C2)cc1,72.0*,-3.3
O=C(NC(c1ccc(Cl)cc1)c1ccc2cccnc2c1O)c1ccccc1 (centres undefined),100.0*,-1.5
O=C(Nc1ccc(N2CCCC2)cc1)c1ccc(Br)o1,61.7*,2.3
CCCCOc1cccc(C(=O)Nc2nnc(-c3ccco3)o2)c1,60.0*,-120.4
COc1ccc(Cl)c2c1NC(c1ccc(F)cc1)C1CC=CC21 (centres undefined),50.0*,6.3
O=C(c1ccco1)N1CCCC2(C1)Nc1ccccc1NC2=NCc1ccccc1 (centres undefined),83.8*,-4.8
COc1ccc(OC)c(/C=C2\N=C(c3c(-c4ccccc4)noc3C)OC2=O)c1,3.0,-6.0
N#CCOc1ccc(C2Nc3ccccc3S(=O)(=O)N2Cc2ccccc2)cc1 (centres undefined),-5.0,1.4
Cn1c(N2CCC(C(=O)Nc3ccc4c(c3)OCCO4)CC2)cc(=O)n(C)c1=O,57.5*,2.4
SMILES,mHTT CaM bind,Pf apPOL inh
COC(=O)C1=C(C(=O)OC)SC2(S1)C(C(=O)OC)=C(C(=O)OC)SC1=C2c2cc(OC)ccc2NC1(C)C,62.6*,x
Cc1nn(Cc2ccc(Cl)cc2)c(C)c1NC(=O)c1noc2c1CCCCC2,67.2*,1.8
COc1cccc(C(C)NC(=O)c2c(C)noc2-c2ccncc2)c1 (centres undefined),-6.8,-0.4
CN(C)c1cccc(C(=O)N2CCC(n3cnc4ccc(F)cc43)CC2)c1,50.9*,-3.4
O=C(COc1ccc(Cl)cc1Br)N1CCc2ccccc2C1,-17.0,-2.3
COc1ccc(C2CC(C(F)(F)F)n3ncc(C(=O)Nc4cc(C)cc(C)c4)c3N2)cc1OC (centres undefined),5.0,0.9
CCN(CC)c1ccc(C=Nc2ccccc2)c(O)c1,8.0,-6.3
NNC(=O)c1ccc2[nH]c3c(c2c1)CCCC3,11.3,3.4
Fc1cccc(CN2CCc3nc(Nc4ccc5c(c4)OCO5)ncc3C2)c1,18.2,-4.9
Cc1ccc(C)c(Cc2c(C)nc3c(C(=O)NCCc4ccccc4)cnn3c2C)c1,66.0*,-2.9
COc1ccccc1C1SCCN1C(=O)Nc1ccc(Cl)c(Cl)c1 (centres undefined),97.0*,-6.2
COc1cccc(CN2CCc3nc(Nc4ccc5c(c4)OCO5)ncc3C2)c1,83.7*,2.9
Cc1nc2c(C(=O)NCc3ccc(F)cc3)cnn2c(C)c1Cc1ccc(F)cc1,51.0*,-8.2
COc1ccc(N2CCN(CC(O)COc3ccc(C)c(C)c3)CC2)cc1 (centres undefined),36.4,-0.5
Cc1ccc(C2CN(S(=O)(=O)c3cccc(C#N)c3)CCN2C)cc1 (centres undefined),-2.1,-0.7
COc1cc(C2C3=C(CCCC3=O)NC3=C2C(=O)c2ccccc23)ccc1O (centres undefined),22.0,-16.5
O=C(NC1CC1)c1cccc2c1CCN2C(=O)C1CC1,-2.7,6.3
COCC(=O)N1CCCC(COc2ccc(C(=O)N3CCC(C)CC3)cc2)C1 (centres undefined),10.5,4.6
COc1ccc(CCNC(=O)Nc2ccc(F)cc2F)cc1,0.0,15.5
CCC(=O)N1CCc2sc(S(=O)(=O)Nc3ccccc3)cc2C1,9.3,-0.2
Cc1cccc(N=CC=C2OC(C)(C)C(C)(C)O2)c1,44.0,-0.9
Cc1ccc(Nc2nc(-c3ccc4c(c3)OCO4)cs2)nc1,8.5,-1.5
Cc1ccnc(NC(c2ccccn2)c2ccc3cccnc3c2O)c1 (centres undefined),100.0*,-4.5
Cc1ccc(NC(=O)N2CCC3(CC2)Nc2cc(F)ccc2-n2cccc23)cc1C,54.3*,31.5
Cc1ccccc1OCC(=O)Nc1ccc(-c2nc3ncccc3o2)cc1,2.0,-7.2
SMILES,mHTT CaM bind,Pf apPOL inh
Cc1ccc(/C=C2\C(=O)Nc3ccc(Br)cc32)s1,34.0,-1.9
Cc1cccc(NC(=O)N2CCC3(CC2)NC(=O)c2cc(Cl)ccc2N3C)c1,-8.4,5.2
CS(=O)(=O)N1CCN(c2ccc([N+](=O)[O-])c(NCc3ccccc3)c2)CC1,7.6,-6.7
O=C(c1cccc(F)c1)N(CCCn1ccnc1)c1nc2c(F)cccc2s1,25.9,-7.1
COc1ccccc1C1=NOC(C(=O)NCCN2CCOCC2)C1 (centres undefined),-3.8,-5.6
COc1ccc(C=Nc2ccc(C)cc2C)cc1O,7.0,7.8
CN1CCC(NC(=O)C2COC3(CCCCC3)N2C(=O)c2ccccc2)CC1 (centres undefined),0.7,-1.4
CN(CCNC(=O)C1CCCN(c2nnc3ccccn23)C1)C1CCCCC1 (centres undefined),-1.9,-4.2
COc1ccc(NC(=O)c2ccc(OCC(C)C)cc2)cc1Cl,-5.8,-1.7
O=c1cc(C(F)(F)F)[nH]n1-c1ccccc1,x,5.6
COc1cc(OC)cc(N2CCN(C(=O)c3cccc(F)c3)C(C)C2=O)c1 (centres undefined),-5.2,-3.2
CN(C)c1ccc(Nc2nc(-c3cccnc3)cs2)cc1,6.3,-8.5
CN(CC(=O)NCc1ccc(F)cc1)S(=O)(=O)c1ccc2[nH]c3c(c2c1)CCCC3,40.9,-4.4
COc1ccc(C2SCC(=O)N2CCOc2ccccc2Cl)cc1OC (centres undefined),2.0,-0.8
CCc1ccc(S(=O)(=O)N2CCN(Cc3nc4ccccc4[nH]3)CC2)s1,99.6*,-52.4
CCOCCc1nnc(NC(=O)C2CC(=O)N(CCc3c[nH]c4ccc(F)cc34)C2)s1 (centres undefined),12.9,-1.9
O=C(CN1C(=O)c2cccc([N+](=O)[O-])c2C1=O)Nc1cccc(C(F)(F)F)c1,-5.0,-0.3
O=C(c1cccc(N2CCNC(c3ccccc3)C2)n1)N1CCN(c2ccccc2)CC1 (centres undefined),26.8,8.2
Cc1noc(C)c1C(=O)Sc1nccc(C(F)(F)F)n1,x,-11.8
CCOc1ccc(C2=C/C(=C\c3ccc(Br)o3)C(=O)O2)cc1,98.0*,-5.4
COc1ccc(Cl)cc1NC(=O)c1c(NCc2ccncc2)sc2c1CCC(C)C2 (centres undefined),73.0*,-15.0
Cc1cc(NS(=O)(=O)c2cc(C(=O)O)ccc2F)n[nH]1,78.0*,-9.2
